Compounds without any hit were thinned out: in the full panel of roughly 83,000, 20% have a hit.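 For each line, cells grew in 96-well plates with the test compound present at a single concentration for 48 hours.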 Unmarked numbers belong to inactive results. Activity calls are given as the source filed them.
Test system: SW-620 colon
Assay: NCI-60 one-dose screen, 48 h (100 = growth as untreated, 0 = no growth, -100 = all killed)
Settings: 10 µM unless noted
Experimental: Growth inhibition of the SW-620 human tumor cell line is measured as a screen for anti-cancer activity. Cells are grown in 96 well plates and exposed to the test compound for 48 hours. Compounds are tested at a single concentration, which is 10^-5 M for most compounds. The reported endpoint is percent growth (GI% or GIPRCNT), where numbers from 0 - 100% represent growth inhibition, and numbers from -100% - 0 represent cell death. For example, a value of 40 represents 60% growth inhibition. A value of 0 means no net growth occurred over the course of the experiment. A value of -40 indicates 40% of cells at the beginning of the experiment died by the end of the experiment. A value of -100 means all cells are dead at the end of the experiment.
NCI-60 Human Tumor Cell Lines Screen was performed using the standard one-dose NCI protocol, which is described in more detail at https://dtp.cancer.gov/discovery_development/nci-60/default.htm.
Compounds with GIPRCNT values below 10 were considered active. Activity score was based on GIPRCNT using the following formula: […]
Score is 0 for GIPRCNT values of 100 or above, 50 for GIPRCNT values of 0, and 100 for GIPRCNT values of -100.

| Structure (SMILES) | growth |
| --- | --- |
| C=CCn1c(C)nc2cc(Nc3nc(Nc4ccc5nc(C)n(CC=C)c5c4)nc4ccccc34)ccc21 | 106% |
| C#CC[C@@H]1C[C@]2(C)[C@H]3CC=C4[C@H]5[C@@H](C)[C@H](C)CC[C@]5(C(=O)NCCCN5CCN(CCCN)CC5)CC[C@@]4(C)[C@]3(C)CC[C@H]2C(C)(C)[C@H]1OC(C)=O | -51% (active) |
| CN(CCO)c1ccc(N2Cc3ccccc3OC3=C2C(=O)c2c(O)ccc(O)c2C3=O)cn1 | -51.7% (active) |
| C=C1NC(=O)C(C(C)CC)NC(=O)C2CSCC(NC(=O)CCC(=O)O)C(=O)NC(Cc3ccccc3)C(=O)NC(C)C(=O)NC(CC(C)CC)C(=O)NC(C(=O)NC(Cc3ccccc3)C(=O)N3CCCC3C(=O)N2)C(C)OC(=O)C(CO)NC(=O)C(C(O)COC)N(C)C(=O)C(C(C)C)NC(=O)C(CC(C)CC)NC1=O (stereo not given) | 21.2% [6 µM] |
| CC(C)OC(=O)c1ccc([N+](=O)[O-])cc1 | 109% |
| COc1cc2c(cc1OCCCOc1cc3c(cc1OC)C(=O)N1CCC[C@H]1C=N3)C=CC(C)(C)O2 | 18.1% |
| c1ccc(C(Nc2ccccn2)(c2ccccc2)c2ccccc2)cc1 | 84.4% |
| c1ccc(-c2[nH]c3ccccc3c2-c2ccccc2)cc1 | 88.3% |
| CCc1ccc2c(c1)N(CCO)C1=C(C(=O)OC1)C2c1cccc(Cl)c1 (stereo not given) | 26% |
| COc1c(B(O)O)cccc1-c1nc2ccc3[nH]ncc3c2c2c1CCCC2 | 8.47% (active) |
| O=C(Nc1ccc(Br)cc1)Nc1ccccc1Cl | 96.4% |
| CNC(=O)c1cc(Oc2ccc(NC(=O)c3[nH]c(SC)nc3-c3ccc(F)cc3)cc2)ccn1 | 90.3% |
| CCCOC(=O)C1c2cc3c(cc2CC(C)C1C(=O)OCCC)OCO3 (stereo not given) | 101% |
| Nc1nc(N)c2c(n1)NC(c1sc(Cl)nc1Cl)CC(c1ccccc1)=N2 (stereo not given) | 19.3% |
| O=C(/C=C/c1cccc([N+](=O)[O-])c1)c1ccc(Nc2nc(N3CCCCC3)nc(N3CCCCC3)n2)cc1 | 94.2% |
| CNCc1ccccc1CN(CC(=O)Nc1ccc2c(c1)CC1(C2)C(=O)Nc2ncccc21)C(=O)C(C)(C)C (stereo not given) | 97.4% |
| C=C(C)[C@@H]1CC[C@]2(C)[C@H](CC=C3[C@@H]4C[C@](C)(C(=O)N5CCN(C)CC5)CC[C@]4(C)CC[C@]32C)[C@@]1(C)CCC#N | 57.1% |
| c1ccc(C(CC2=NCCCN2)c2ccccc2)cc1 | 100% |
| CC(=O)N1N=C(c2ccc(C)cc2)CC1c1cn(-c2ccccc2)nc1-c1cccc(Nc2ccnc3cc(Cl)ccc23)c1 (stereo not given) | 27.2% |
| Nc1ccc(N(O)/C=C2\C=CC=CC2=O)cc1N | 105% |

| Structure (SMILES) | growth |
| --- | --- |
| Cc1[nH]n(C(=O)c2ccncc2)c(=O)c1N=Nc1ccc(O)c(C(=O)O)c1 | 105% |
| Cc1[nH]nc2ccc3nc(-c4ccc5[nH]ncc5c4)c4c(c3c12)CCCC4 | 6.74% (active) |
| CCCCCCCCCCCCCC(=S)NCCCC[C@H](NC(=O)OCc1ccccc1)C(=O)Nc1ccccc1 | 32.7% |
| Cc1n(Cc2ccc3ccccc3n2)cc[n+]1Cc1ccc2ccccc2n1 | 90.4% |
| COc1cc(C2CC(c3ccc(Nc4ccnc5cc(Cl)ccc45)cc3)=NN2c2ccccc2)cc(OC)c1OC (stereo not given) | 50.2% |
| FC1(F)CCN(Cc2c[nH]c3cc(Cl)ccc23)C[C@H]1CCc1ccccc1 | 38.8% |
| Cc1ccc(N=CNN=C(N)N)cc1 | 108% |
| Nc1cccc(S(=O)(=O)c2cccc(N)c2)c1 | 115% |
| COc1ccc(C(=O)/C=C/c2cn(-c3ccccc3)nc2-c2cccc(Nc3ccnc4cc(Cl)ccc34)c2)cc1 | 97.8% |
| NC(=S)N/N=C(/c1cccs1)C1CC1 | 71.6% |
| FC(F)(F)C1=NNC(c2ccc3ccccc3c2)=NN1 | 97.9% |
| CC(CN1CCN(C)CC1)CN1c2ccccc2Sc2ccc(C(F)(F)F)cc21 (stereo not given) | 22.6% |
| COc1cc(/C=C/C(=O)c2c(C)nc3ccccc3c2C)ccc1OCCCOc1cc2c(cc1OC)C(=O)N1CCC[C@H]1C=N2 | -67.6% (active) |
| Cc1cc(O)c(C2=NN(c3ccc(S(N)(=O)=O)cc3)C(c3ccc(Cl)cc3)C2)c(C)c1Cl (stereo not given) | 48.5% |
| CC1=NN(c2cccc(S(N)(=O)=O)c2)C(=O)C1 | 94.8% |
| Cc1cccc(C(=O)O)n1 | 103% |
| O=C1/C(=C\c2cccn2Cc2ccc(Cl)cc2)c2ccccc2N1c1c(Cl)cccc1Cl | 91.5% |
| O=C(CCCCCCc1nc2ccc(Br)cc2[nH]1)NO | -76.8% (active) |
| O=C(C(Br)C(Br)c1ccccc1)C(Br)C(Br)c1ccccc1 (stereo not given) | -71.1% (active) |
| COc1ccc(/C=C2\CCCC3=C2N=C2SC(C)=NN2C3c2ccc(OC)c(OC)c2)cc1OC (stereo not given) | 27.3% |

— PubChem BioAssay (NCI)
